Hits are enriched below; roughly 7.4% of the tested compounds scored in any of these assays.
NIH3T3 tox = kills NIH 3T3 cells. NIH 3T3 viability, CellTiter-Glo ATP luminescence, 48-72 h. Potency, µM (top dose mostly 96.7 µM), for inactives: at the highest dose activity change, negative = cytotoxicity, actives largely listed as inhibitors. 94,000 tested, 4.3% active. AID 1345082; note: nearly all actives have a fitted effect of over 55% in size
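Cells were seeded at 400 per well, treated with pin-transferred compound, and kept 48 or 72 hr at 37 °C before CellTiter-Glo addition and luminescence imaging of cellular ATP.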
HEK293 tox = cytotoxic compounds in HEK 293 cells | 94,000 tested, 6.6% active | AID 1345083 | Potency, µM (titrated, usually from 115 µM), for inactives: top-dose activity change, negative = cytotoxicity, actives largely listed as inhibitors | HEK 293 viability, ATP luminescence (CellTiter-Glo), 48-72 h; note: nearly all actives have a fitted effect of over 60% in size
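Cells seeded first (HEK 293, 250 cells/well), then compound added by pintool. Incubation ran 48 or 72 hr at 37 degree Celsius. CellTiter-Glo was added and luminescence imaged after 10 min at room temperature.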
FLuc inh = inhibitors of firefly (Photinus pyralis) luciferase; P08659; purified P. pyralis luciferase, luminescence, biochemical; Potency, µM (titrated, usually from 115 µM), most hits filed as inhibitors; 76,000 tested, 2.5% active; AID 1347043; note: nearly all actives have a fitted effect of over 65% in size
Target sequence (P08659 whole entry, looked up): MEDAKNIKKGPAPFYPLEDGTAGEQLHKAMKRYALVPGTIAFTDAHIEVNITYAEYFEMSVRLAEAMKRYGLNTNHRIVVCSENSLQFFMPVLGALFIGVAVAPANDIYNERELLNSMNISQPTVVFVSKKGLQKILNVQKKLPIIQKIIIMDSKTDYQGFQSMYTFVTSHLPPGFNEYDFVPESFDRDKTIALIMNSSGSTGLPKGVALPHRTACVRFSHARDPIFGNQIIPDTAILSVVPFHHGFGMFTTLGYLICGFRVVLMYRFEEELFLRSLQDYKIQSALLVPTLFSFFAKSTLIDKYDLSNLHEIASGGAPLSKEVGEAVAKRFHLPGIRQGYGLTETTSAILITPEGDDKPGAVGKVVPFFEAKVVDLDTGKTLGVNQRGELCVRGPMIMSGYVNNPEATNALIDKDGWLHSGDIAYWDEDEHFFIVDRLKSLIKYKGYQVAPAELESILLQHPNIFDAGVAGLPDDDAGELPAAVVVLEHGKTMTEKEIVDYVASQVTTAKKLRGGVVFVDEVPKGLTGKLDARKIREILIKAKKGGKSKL
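Luminescence read by CCD imaging after purified firefly luciferase (10nM final) was added to substrate buffer holding 10uM D-luciferin and 10uM ATP, pH 7.5, pre-dosed with compound.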
HEK293 viab = cell viability loss counter-screen | HEK-293-SNCA-luc viability, GF-AFC fluorescence, 24 h | Potency, µM (series often up to 57.1 µM), inactives show at the highest dose activity change, negative = cytotoxicity, actives largely listed as cytotoxic | 150,000 tested, 0.12% active | AID 1671193;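 note: 0% = DMSO-treated cells and -100% = medium-only wells without cells; nearly all actives have a fitted effect of over 30% in size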
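HEK-293-SNCA-luc cells (1500/well) plated 24 h, then exposed 24 h to a dilution series; GF-AFC added 30 min at 37C, fluorescence 405/540 nm; normalised to medium-only and DMSO wells, Hill fit.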
SNCA expr inhib = inhibitors of alpha-synuclein (SNCA) gene expression; HEK-293 SNCA-luciferase knock-in, luminescence, 24 h; Potency, µM (highest dose often 57.2 µM), for inactives: at the highest dose activity change, negative = inhibition, hits mostly inhibitors; 140,000 tested, 0.17% active;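 note: plate controls were DMSO cells for no effect and cell-free wells for full effect; nearly all actives have a fitted effect of over 45% in size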
hNpr1 antagonist = antagonists of human natriuretic peptide receptor Npr1. P16066. HEK293 hNpr1 GloSensor cGMP, ANP-stimulated luminescence. Potency, µM (top dose mostly 46.3 µM), for inactives: at the highest dose activity change, negative = inhibition, hits mostly inhibitors. 76,000 tested, 1.6% active; calls by dose curve; note: nearly all actives have a fitted effect of over 60% in size
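HEK293 cells stably expressing human Npr1 and cGMP GloSensor pGS-40F, loaded 2 h with 2% GloSensor reagent, given compound 30 min at room temperature. Luminescence read before and 20 min after 0.1 nM hNppA.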
* marks the source's active call; other numbers are inactive results; i = inactive; ? = inconclusive; / = no result shown; ! = a repeat was not active; [ ] = dose if it differs, or a comment. Unless noted, calls come from the whole dose curve; as a rule, active = well fitted curve in the direction sought with a large enough effect; inconclusive = small, poorly fitted or top-dose-only effect, or another doubt; inactive = no such curve, though single readings can be large; an effect the other way counts as inactive or inconclusive. Unless noted, % is set by controls: 0 for no effect and ±100 for the full control effect; potency is the fitted concentration of half-maximal effect.

SMILES	NIH3T3 tox	HEK293 tox	FLuc inh	HEK293 viab	SNCA expr inhib	hNpr1 antagonist
Cn1ncc2c(C(=O)NCc3ccccc3F)cc(-c3ccccc3C(F)(F)F)nc21	?	40µM*	/	/	/	/
COc1cccc(N2C(=O)NC(=NC3CCCC3)C23CCCN(C(=O)c2ccccc2OC)C3)c1 (stereo not given)	?	-13%	/	8%	4%	/
C[C@H]1[C@@H]2[C@@H](O)C([C@H](C)C(=O)NCc3ccc(F)cc3)CC[C@@]2(C)CC[C@@H]1NC(=O)c1ccccc1 (stereo not given in full)	?	40µM*	i	-21%	18%	-2%
O=C(Nc1ccc(Cl)cc1)N1CCCC(C(=O)N2CCCC2c2nc3ccncc3[nH]2)C1 (stereo not given)	-15%	0%	/	5%	-17%	/
COCCCNc1nc(-c2c(C)noc2C)cc2cc(C(C)C)oc12	?	89µM*	i	10%[87.6 µM]	30%[87.6 µM]	-1%[70.6 µM]
CN1CCc2c([nH]c3ccccc23)C12CCN(C(=O)c1cccs1)CC2	-10%	?	i	11%[12.5 µM]	-2%	0%
COc1cccc(N2CC(C(=O)N3CCOCC3)NC2=O)c1 (stereo not given)	-5%[138 µM]	-6%[172 µM]	i	6%[87.6 µM]	22%[87.6 µM]	-9%[70.6 µM]
CCC(=O)N1CCc2c(C(=O)NCc3ccc(OC(C)C)cc3)cccc21	-21%	?	i	?	-30%	1%
CCc1nc2c(c(-c3ccc(OC)cc3)n1)CCN(Cc1cc(C)on1)CC2	20µM*	4%	/	0%	-7%	/
COC(=O)c1ccc2nc(CO[C@H]3CN(Cc4cn(C)c5ccccc45)C[C@H]3F)[nH]c2c1	?	?	i	-14%	4%	-17%
O=C(c1ccc(-c2ncc3cnc(C4=CCOCC4)cn23)cc1)N1CCc2ccccc2C1	?	79µM*	i	-27%[87.6 µM]	8%[87.6 µM]	-25%[70.6 µM]
COc1cc(-c2cc3c(nc2-c2ccccc2)nc(C(=O)NCCN(C)C)n3C)ccn1	?	?	i	-12%[87.6 µM]	18%[87.6 µM]	-6%[70.6 µM]
Clc1ccc(-c2cnc3n2C[C@H](CNCc2cccnc2)OC3)cc1	?	?	i	4%[87.6 µM]	22%[87.6 µM]	-12%[70.6 µM]
Cn1ncc2c(C(=O)NCC(F)F)cc(-c3cccc(F)c3)nc21	?	56µM*	/	/	/	/
COc1cccc(-c2cc(C3CCN(S(=O)(=O)c4ccc(F)cc4F)CC3)[nH]n2)c1	?	25µM*	i	-21%	?	?
Cc1cc(OCC(=O)O)c(C)c2c1CC[C@@H]([C@H](C)C(=O)NCc1ccccc1)C2	79µM*	i	i	0%[87.6 µM]	12%[87.6 µM]	3%[70.6 µM]
O=C(NC1CCN(Cc2cccc(-c3cccs3)c2)CC1)c1ccncc1	?	?	/	-6%[12.5 µM]	14%	/
C=C1C(=O)O[C@@H]2/C=C(\C)C(=O)/C=C/[C@](C)(O)C[C@@H](OC(=O)C(C)C)[C@@H]12	/	/	/	9.3µM*	/	/
O=C(CN1CC2CC(C1)[C@H]1CCCC(=O)N1C2)NCc1ccc(F)cc1F (stereo not given in full)	i	2%	i	3%	11%	-4%
COc1ccccc1-c1cccc(CN2CCCC(C(=O)NCC(F)(F)F)C2)c1 (stereo not given)	?	45µM*	/	-1%	-16%	/
CC(=O)Nc1ccc(NC(=O)c2cc3c(n2C)CCN(Cc2ccccc2)C3)cc1	-23%	-13%	i	9%	33%	1%
Cc1noc(C)c1-c1cc2c(cc(C)n2C)c(N2CCN(c3ccccn3)CC2)n1	45µM*	63µM*	i	-7%[87.6 µM]	-19%[87.6 µM]	3%[70.6 µM]
CC(C)(C)CN1CCOC[C@H]1c1ncc(-c2ccc(C(F)(F)F)cc2)[nH]1	79µM*	71µM*	i	-11%[87.6 µM]	6%[87.6 µM]	?
COc1ccccc1S(=O)(=O)Nc1ccc2c(c1)CN(C)C(=O)N2	/	/	/	-17%	/	/
CCc1ccc(S(=O)(=O)N2CCC(n3cnnc3C3CC3)CC2)cc1	?	?	/	0%	?	/
SMILES	NIH3T3 tox	HEK293 tox	FLuc inh	HEK293 viab	SNCA expr inhib	hNpr1 antagonist
COc1ccc(CN2C(=O)[C@@H]3C[C@@H](CN3Cc3ccccc3Cl)Oc3ccccc32)cc1	45µM*	40µM*	i	-21%	-8%	-12%
COc1ccccc1-c1cccc(CN2CCC(N[S+](C)(=O)[O-])CC2)c1	?	?	/	-2%	4%	/
O=C(CCl)N1CCC2(CC1)CC(c1cccc(C(F)(F)F)c1)=NO2	?	79µM*	/	/	/	/
O=C(COc1ccccc1)N1CCC2(CC1)SCC(=O)N2c1ccc(Cl)cc1	?	-26%	i	6%	6%	-2%
COc1ccccc1-c1ccc(CN2CCCCC2C(=O)NCCc2ccccc2)cc1 (stereo not given)	40µM*	40µM*	/	-7%	?	/
CC#CCn1cc2c3c(cccc31)[C@H](CC(C)C)N[C@H](C(=O)NCc1ccco1)C2	89µM*	?	i	-14%[87.6 µM]	-24%[87.6 µM]	-10%[70.6 µM]
O=C(NCCc1ccccc1)N1CCC(c2noc(COc3ccc(F)cc3)n2)C1 (stereo not given)	?	45µM*	/	3%	18%	/
O=C(c1c2ccccc2cc2ccccc12)N1CCC(N2CCC[C@@H](C(=O)N3CCOCC3)C2)CC1	/	/	/	11%	/	/
Cc1nc2c(NC(=O)Nc3cccc(C(F)(F)F)c3)cccn2n1	?	35µM*	?	-7%	-2%	-24%
COCC(=O)N1C[C@@H](COC)[C@H](c2ccncc2)C1	-3%	-6%	i	-6%	3%	-16%
COCCN1CC(CO)C2(CCN(Cc3ccc(Cl)cc3F)CC2)C1 (stereo not given)	?	?	i	2%[12.5 µM]	?	-2%
Cc1cc(Cl)ccc1-c1cccc(CN)c1	32µM*	40µM*	/	?	-17%[87.6 µM]	/
O=C(CN1CCCC1=O)N1CCC(N2CC(OCC3CC3)C23CCCCC3)CC1 (stereo not given)	-20%	-12%	i	4%	32%	-2%
O=C(C1CCCN1c1nccc(Nc2ccccc2F)n1)N1CCC(c2ccccc2)CC1 (stereo not given)	?	?	/	2%[12.5 µM]	-14%	/
O=C(Cn1ccn2nc(-c3ccccc3)c(CO)c2c1=O)Nc1ccc(F)c(Cl)c1	-26%	?	i	-5%	-13%	-2%
COc1ccc(C(=O)NCC2(COc3ccccc3)C[C@@H](O)[C@@H](O)C2)cc1 (stereo not given in full)	45µM*	-14%[172 µM]	i	?	0%[87.6 µM]	-1%[70.6 µM]
